# Measurements from the supplement of paper PMC6555819.
# Tested on: RXRa DBDmut IVT, anti-RXR (DBD mutation: RXRa K156A/R161A, NR concentration 90 nM)
# Experiment: PBM binding z-score (relative to random genomic background probes); higher = stronger binding; sequences stand for … in GC…GCGATTGACAGCGTAGAATGAAGG
# Procedure, shortened: (§1)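 For binding z-scores, the reference was random background probes on custom Agilent 4×180K protein-binding microarrays. These arrays were incubated 1 h with ligand-free nuclear receptor dimers in PBS pH 7.4, 2% milk, 0.02% Triton X-100, 1 mM DTT, 0.2 mg/mL BSA and 0.4 mg/ml salmon testes DNA. Fluorescence was scanned after antibody detection of each partner (one per run) and regression-normalized.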
row,Sequence,PBM binding z-score
1,ACTAGCAGGCCAAGTTTGGTTCACTCAAACAAAG,0.0733
2,CCTACTGGGCCATCACGTCATTGATATCAACGTT,-0.0697
3,ACTATTAGATGAGACGAGGGCAACCGATAGGTTG,0.518
4,GCTGATAGGTCAACTGATGGTCAGCTAAAGCTCG,1.65
5,TCGAATAGGTTAGTCGGGGCATTCAGCCAACATA,0.913
6,AGTCAAAGTCCAGGACGAGGTAACGTAAAGCACG,-0.0759
7,CCTTAAGGGTCACTCCAGGTTATAGCATCGGAGT,3.27
8,CAAACTAGGGCAAAGGTCAAAGTCGAGCCAACCA,2.02
9,TTACCAAGGTGAAGGTCGTTGGTCCCTCTGTAGA,0.488
10,CCTACTGGGCCCTTCAGAGGTCATTGATCATATG,-0.326
11,CCTGCGAGGTCAATGGTCAGCTAAAGCAGCTCGC,4.37
12,CGAACTAGGTCAGCACAGGACAGTGAAGGATGAT,0.563
13,ATCTCTAGGTAACCAAGTTCAGGGAATGCCGAAC,0.481
14,CCTTACGGGTCACCCCAGGTTATAGCATCGGAGT,0.177
15,TCATATAGGTAAACAGGTGAAAGGCCGTAAGTTA,1.61
16,CCAAGTTGGTCAGGAGGTCACACACCGGATATGA,1.39
17,GCTCGGAGGACAAGGTCAGAGCCTTGTCCGTAGA,0.219
18,CCTCGGAGGACAACAGGAGGTCAGCGCTGCCAGA,0.326
19,CAAACTACGTCACCGGAAGGTCAAAGTCCGCATG,0.765
20,TCATATAGGTAAAAGGAGAAAGTCGGTGTGGTAA,1.49

row,Sequence,PBM binding z-score
1,CGTCCAAGGTCAGAGAGGACAGTGAATGCCGAGT,2.6
2,GCTAGCATGCCATTTGGGTCACTCAATGACGGGC,-0.283
3,GCTCGGAGGACAAGGTCAGAGCTTTGTCCGTAGA,0.373
4,ACTATTAGTTGAGACGAGGGCGACCGATAGGTTG,0.572
5,TAGCCTAGGTCATGCGAGCCAGTATAGTGTCGGC,0.876
6,CTCGAAAGGTCGGTTGAGGTGCGTATACGGATAA,0.676
7,TAGCCTAGGTCATTCATGGGCCAGTATAGAAAGC,1.84
8,TCTTGTAGATCAACAGAGGTTAAGAAAGTGCGCT,0.665
9,TCTTGTAGATCAAGCAGGTTATGAAAGCCTGAGT,0.366
10,AGAATGAGGTTACCAAAGCTCAGGGAAACGCTTG,1.04
11,CCTCGGAGGACAGACGGTCAGAGCTGTCCGCTTT,-0.152
12,CTCGAATGGTCGGTTGAGGTGAGTATACGGATAA,-0.376
13,CGTCAAAGTTCAACTAAGGAAACGTAAAGCACGC,4.6
14,CCTATTAGTTGACCACAAGGGCAACCGAAGCTCG,0.553
15,ATATGTAGGTTAAGGGTCATTCTGGTTGGTTCGC,2.17
16,GCTTGTAGATCAAGGTGAAGAAAGACTAAGCTAA,-0.298
17,TGAATGAGGTTATAAGATCAGTGAACGTTGCAAA,0.773
18,TCTTGTAGATGAATAGAGGTTAAGAAAGTGCGCT,1.66
19,GCAGACAGGTGAAACGCAGGTAACTCAAGGTGGC,-0.708
20,CATACAGGGTCAGCTAGGGCAGAGTAGGGACGGC,1.33

# Tested on: RXRa homodimer (NR concentration 180 nM)
# Experiment: as above
# Procedure, shortened: as §1
row,Sequence,PBM binding z-score
1,ACTAGCAGGCCAAGTTTGGTTCACTCAAACAAAG,-0.193
2,CCTACTGGGCCATCACGTCATTGATATCAACGTT,-0.108
3,ACTATTAGATGAGACGAGGGCAACCGATAGGTTG,0.632
4,GCTGATAGGTCAACTGATGGTCAGCTAAAGCTCG,4.91
5,TCGAATAGGTTAGTCGGGGCATTCAGCCAACATA,0.583
6,AGTCAAAGTCCAGGACGAGGTAACGTAAAGCACG,0.28
7,CCTTAAGGGTCACTCCAGGTTATAGCATCGGAGT,6.02
8,CAAACTAGGGCAAAGGTCAAAGTCGAGCCAACCA,8.18
9,TTACCAAGGTGAAGGTCGTTGGTCCCTCTGTAGA,1.27
10,CCTACTGGGCCCTTCAGAGGTCATTGATCATATG,3.49
11,CCTGCGAGGTCAATGGTCAGCTAAAGCAGCTCGC,5.95
12,CGAACTAGGTCAGCACAGGACAGTGAAGGATGAT,1.68
13,ATCTCTAGGTAACCAAGTTCAGGGAATGCCGAAC,0.745
14,CCTTACGGGTCACCCCAGGTTATAGCATCGGAGT,5.34
15,TCATATAGGTAAACAGGTGAAAGGCCGTAAGTTA,1.2
16,CCAAGTTGGTCAGGAGGTCACACACCGGATATGA,4.6
17,GCTCGGAGGACAAGGTCAGAGCCTTGTCCGTAGA,2.81
18,CCTCGGAGGACAACAGGAGGTCAGCGCTGCCAGA,2.28
19,CAAACTACGTCACCGGAAGGTCAAAGTCCGCATG,3.55
20,TCATATAGGTAAAAGGAGAAAGTCGGTGTGGTAA,0.649

row,Sequence,PBM binding z-score
1,CGTCCAAGGTCAGAGAGGACAGTGAATGCCGAGT,3.68
2,GCTAGCATGCCATTTGGGTCACTCAATGACGGGC,0.99
3,GCTCGGAGGACAAGGTCAGAGCTTTGTCCGTAGA,2.33
4,ACTATTAGTTGAGACGAGGGCGACCGATAGGTTG,0.161
5,TAGCCTAGGTCATGCGAGCCAGTATAGTGTCGGC,3.03
6,CTCGAAAGGTCGGTTGAGGTGCGTATACGGATAA,2.12
7,TAGCCTAGGTCATTCATGGGCCAGTATAGAAAGC,3.2
8,TCTTGTAGATCAACAGAGGTTAAGAAAGTGCGCT,1.68
9,TCTTGTAGATCAAGCAGGTTATGAAAGCCTGAGT,0.465
10,AGAATGAGGTTACCAAAGCTCAGGGAAACGCTTG,2.62
11,CCTCGGAGGACAGACGGTCAGAGCTGTCCGCTTT,-0.87
12,CTCGAATGGTCGGTTGAGGTGAGTATACGGATAA,-0.171
13,CGTCAAAGTTCAACTAAGGAAACGTAAAGCACGC,4.94
14,CCTATTAGTTGACCACAAGGGCAACCGAAGCTCG,0.829
15,ATATGTAGGTTAAGGGTCATTCTGGTTGGTTCGC,6.03
16,GCTTGTAGATCAAGGTGAAGAAAGACTAAGCTAA,-0.15
17,TGAATGAGGTTATAAGATCAGTGAACGTTGCAAA,1.95
18,TCTTGTAGATGAATAGAGGTTAAGAAAGTGCGCT,1.68
19,GCAGACAGGTGAAACGCAGGTAACTCAAGGTGGC,0.523
20,CATACAGGGTCAGCTAGGGCAGAGTAGGGACGGC,4.24
